# Data published in PubChem BioAssay.
# Experiment: small-molecule binders of probe aInhba, primary screen, biochemical, small-molecule microarray, 635/667 nm fluorescence (AID 1148);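 note: score merges 667nm spot fluorescence with signal-to-noise for antibody binding to printed compounds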
# Conditions: higher = more signal
row,Structure (SMILES),composite z-score
1,CCC#CCN(Cc1ccccc1Br)[C@H](/C=C/C1CC1)[C@@H](O)Cc1ccccc1,-0.154
2,CCCCN1CC=CC23O[C@@H]4/C=C\CCCOC(=O)C4[C@H]2C(=O)N(CCO)[C@@H]3C1=O (some centres undefined),-0.128
3,C=CCNC(=O)[C@@H]1[C@H]2C(=O)O[C@H](c3ccccc3)[C@H](c3ccccc3)N2[C@H](c2ccccc2OCCO)[C@@]12C(=O)N(C(=O)OCCOC)c1ccc(C#CC3(O)CCCCCC3)cc12,0.115
4,O=C(C1N=C(c2ccc(OCCCO)cc2)N(c2ccccc2)O1)N1CCCCC1 (centres undefined),0.271
5,CN(C)CCCCCCNC(=O)[C@@H]1C[C@@H]2C(=O)N3CCC[C@H]3C(=O)N2[C@@H]1c1cccc(OCCO)c1,1.06
6,COC(=O)[C@@]1(Cc2ccccc2)[C@H]2c3cc(C(=O)N(C)C)n(Cc4ccc(C)o4)c3C[C@H]2CN1C(=O)c1ccccc1,1.44
7,O[C@@H](Cc1ccccc1)[C@@H](/C=C/C1CC1)N(CC#Cc1ccccc1)Cc1ccccc1Br,-0.183
8,COCC(=C=CC[C@H](O)c1ccc(OCCO)cc1)CCO,0.138
9,NCCCCCNC(=O)[C@H]1C[C@H]2C(=O)N3CCC[C@H]3C(=O)N2[C@H]1c1cccc(OCCO)c1,0.0792
10,CCCC[C@@H]1C[C@H]1[C@@H](NC(=O)c1cccs1)c1ccccc1C(F)(F)F,0.274
11,CCOC(=O)C[C@H]1[C@H](OC(=O)Cc2ccc3c(c2)OCO3)[C@@H](NC(=O)C2CCCCC2)c2cc(OCCCO)ccc2N1C(=O)c1ccccc1,-0.0313
12,COc1cc(C(O)C2C=CC3C(=O)N(C)C(=O)C3N2Nc2ccccc2)cc(OC)c1OC (centres undefined),0.813
13,COc1ccc([Si](C)(C)[C@@H]2[C@@H](CC(=O)N3Cc4ccccc4C[C@H]3CO)O[C@]3(C(=O)N(Cc4ccc(N5C(=O)c6cccc7cccc5c67)cc4)c4ccccc43)[C@H]2C)cc1,0.0319
14,C=CCC(OC(C)=O)[C@@H]1[C@@H](N(Cc2ccc(-c3cccc(C(F)(F)F)c3)o2)C(=O)c2ccc(-c3ccccc3)cc2)c2cc(OCCCO)ccc2N1C(=O)Cc1ccc2ccccc2c1 (some centres undefined),-0.113
15,C=CCNC(=O)[C@H]1[C@@H]2C(=O)O[C@@H](c3ccccc3)[C@@H](c3ccccc3)N2[C@@H](c2ccccc2OCCO)[C@]12C(=O)N(C(=O)OCCOC)c1ccc(C#CC3(O)CCCCCC3)cc12,0.0566
16,COc1ccc([Si](C)(C)[C@@H]2[C@@H](CCO)O[C@]3(C(=O)N(Cc4cccc(NC(=O)[C@H](C)O)c4)c4ccccc43)[C@H]2C)cc1,-0.128
17,CCCCC[C@H]1OC[C@@]23C=C(Br)[C@@H](CC12)[C@@]1(CO1)C3=O (some centres undefined),-0.128
18,C=CCN1Cc2ccccc2[C@@H]2OC(c3ccc(OCCCO)cc3)=N[C@]2(CC=C)C1=O,0.462
19,Cc1ccc(NN2C(C(O)c3c(F)cccc3Cl)C=CC3C(=O)N(C4CCCCC4)C(=O)C32)cc1 (centres undefined),-0.0675
20,CCCCC(CC)C(O)C1C=CC2C(=O)N(c3ccccc3)C(=O)C2N1Nc1ccc(C#N)cc1 (centres undefined),0.722
21,NC(=O)[C@H]1[C@@H]2C(=O)O[C@@H](c3ccccc3)[C@@H](c3ccccc3)N2[C@@H](c2ccc(OCCO)cc2)[C@]12C(=O)Nc1ccc(C#CCCO)cc12,0.136
22,CCC1=C2CN(Cc3ccccc3)[C@@H](C(=O)Cc3ccccc3)C2C=CCC1 (some centres undefined),-0.0331
23,[N-]=[N+]=Nc1ccccc1C[C@]1(C(=O)NCC(O)CO)COC(c2ccc(OCCCO)cc2)=N1 (some centres undefined),-0.0131
24,CCCC=C(CCC)[C@@H](NP(=O)(c1ccccc1)c1ccccc1)c1ccc(-c2ccccc2)cc1,0.3
25,CCOC(=O)C[C@H]1[C@H](OC(=O)c2ccc(C(=O)c3ccccc3)cc2)[C@@H](NC(=O)c2ccc(-c3ccccc3)cc2)c2cc(OCCCO)ccc2N1C(=O)Cc1ccc(OC)cc1,0.0569
26,CO[C@H]1O[C@H](CO)[C@@H](OC(=O)CCc2ccccc2)[C@@H]2OC(=O)[C@@H](Cc3ccccc3)C/C=C/C[C@H](Cc3ccccc3)C(=O)O[C@@H]12,-0.315
27,CCOC(=O)C1=C[C@@H](c2ccccc2)N(S(=O)(=O)c2ccc(C)cc2)[C@H]1c1ccc(OC)cc1,0.29
28,[N-]=[N+]=Nc1ccccc1C[C@]1(C(=O)NCCN2CCOCC2)COC(c2ccc(OCCCO)cc2)=N1,0.0497
29,COc1ccc([Si](C)(C)[C@H]2[C@H](CC(=O)N3Cc4ccccc4C[C@H]3CO)O[C@@]3(C(=O)N(Cc4ccc(N5CCOC5=O)cc4)c4ccccc43)[C@@H]2C)cc1,-0.176
